# Data reported in PubChem BioAssay.
# Target: Left-right determination factor 2 (Homo sapiens) (UniProt O00292)
# Test: LEFTY2 binders on small-molecule microarrays, primary screen, biochemical, small-molecule microarray, 635 nm fluorescence scan (AID 1110)
# Details: LEFTY2 binding, higher = more signal
# Left-right determination factor 2 (Homo sapiens), sequence (O00292 whole entry, looked up): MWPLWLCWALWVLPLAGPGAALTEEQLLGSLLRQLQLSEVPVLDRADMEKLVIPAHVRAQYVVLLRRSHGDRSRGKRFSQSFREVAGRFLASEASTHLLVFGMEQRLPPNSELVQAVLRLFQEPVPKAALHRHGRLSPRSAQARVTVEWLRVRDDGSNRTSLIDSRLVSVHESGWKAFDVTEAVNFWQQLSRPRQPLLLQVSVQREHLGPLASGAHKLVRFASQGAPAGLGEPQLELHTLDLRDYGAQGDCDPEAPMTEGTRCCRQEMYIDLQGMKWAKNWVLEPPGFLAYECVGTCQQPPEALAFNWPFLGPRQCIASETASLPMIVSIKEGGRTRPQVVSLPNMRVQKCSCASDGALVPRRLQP
row,SMILES,composite z-score
1,[N-]=[N+]=Nc1ccccc1C[C@]1(C(=O)NCCN2CCOCC2)N=C(c2ccc(OCCCO)cc2)O[C@H]1c1ccccc1,-0.0447
2,CCOC(=O)C[C@H]1[C@H](OC(=O)c2ccc(-c3ccccc3)cc2)[C@@H](NC(=O)c2ccc3ccccc3c2)c2cc(OCCCO)ccc2N1C(=O)Cc1ccc(OC)cc1,0.0216
3,CC(C)(C)OC(=O)CC[C@@]1(C(=O)O)N=C(c2ccc(OCCCO)cc2)O[C@@H]1c1ccccc1N=[N+]=[N-],-0.486
4,O=C1C[C@]2(c3ccc([N+](=O)[O-])cc3)C(=O)N(CC(F)(F)F)c3cc(CO)ccc3[C@H]2N1CC12CC3CC(CC(C3)C1)C2,-0.211
5,O=C1OCCC=C[C@H]2OC34C=CCN(c5ccc6ccccc6c5)C(=O)[C@H]3N(CCCCCO)C(=O)[C@@H]4C12 (stereo not given in full),-1.05
6,Cc1cc(C)c(C(O)C2C=CC3C(=O)N(c4ccccc4)C(=O)C3N2Nc2ccc(C#N)cc2)c(C)c1 (stereo not given),0.219
7,C=C[C@@H](COC(C)=O)N(Cc1ccccc1[N+](=O)[O-])S(=O)(=O)c1ccc(Br)cc1,1.02
8,COCCOC(=O)N1C(=O)[C@@]2(c3cc(C#Cc4ccc(OC)cc4)ccc31)[C@H](C(=O)N1CCN(c3ncccn3)CC1)[C@H]1C(=O)O[C@H](c3ccccc3)[C@H](c3ccccc3)N1[C@@H]2c1ccc(O)cc1,0.0473
9,CCOC(=O)C[C@H]1[C@H](OC(=O)c2ccc(-c3ccccc3)cc2)[C@@H](NC(=O)c2ccc(-c3ccccc3)cc2)c2cc(OCCCO)ccc2N1C(=O)Cc1ccc(OC)cc1,-0.186
10,COC(=O)[C@@]1(Cc2ccccc2)[C@H]2c3cc(C(=O)N4CCCC4)n(C)c3C[C@H]2CN1C(=O)c1ccccc1,-0.302
11,COC(=O)[C@@]1(Cc2ccccc2N=[N+]=[N-])COC(c2ccc(OCCCO)cc2)=N1,-0.675
12,CC(C)C(=C=CC[C@@H](O)c1ccccc1OCCO)C[C@@H](O)c1ccccn1,0.28
13,O=C(O)[C@H]1C[C@H]2C(=O)NCC(=O)N2[C@H]1c1ccc(O)cc1,0.205
14,C=CC[C@]1(C(=O)N2CCOCC2)N=C(c2ccc(OCCCO)cc2)O[C@H]1c1ccccc1,-0.42
15,COc1cc(C(O)C2C=CC3C(=O)N(c4ccccc4)C(=O)C3N2Nc2ccc(C#N)cc2)cc(OC)c1OC (stereo not given),0.305
16,O=C1O[C@H](c2ccccc2)[C@H](c2ccccc2)N2[C@H]1[C@@H](C(=O)Nc1nc3ccccc3s1)[C@]1(C(=O)Nc3ccccc31)[C@H]2c1ccc(O)cc1,0.684
17,O=C1O[C@@H](c2ccccc2)[C@@H](c2ccccc2)N2[C@@H](c3ccc(O)cc3)[C@]3(C(=O)Nc4ccc(C#CC5(O)CCCCCC5)cc43)[C@@H](C(=O)N3CCCCCCC3)[C@H]12,1.43
18,O=C1C=CC(=O)[C@@H]2CC(COc3ccccc3)=C3[C@@H](CCc4ccccc4)OB(O)C[C@@H]3[C@H]12,0.41

row,SMILES,composite z-score
1,CCOC(=O)C1=CCC(C(C)(C)C)N(S(=O)(=O)c2ccc(C)cc2)C1 (stereo not given),1.37
2,CCOC(=O)C1=CCC(c2ccc([N+](=O)[O-])cc2)N(S(=O)(=O)c2ccc(C)cc2)C1 (stereo not given),-0.087
3,NCCCCCCNC(=O)[C@H]1C[C@H]2C(=O)NCC(=O)N2[C@H]1c1cccc(OCCO)c1,0.816
4,NC(=O)NCC#Cc1ccc2c(c1)[C@]1(C(=O)N2)[C@H](C(=O)NC[C@H](O)c2ccccc2)[C@H]2C(=O)O[C@H](c3ccccc3)[C@H](c3ccccc3)N2[C@@H]1c1ccc(O)cc1,0.691
5,O=C1N(CCS(=O)(=O)c2ccccc2)Cc2ccccc2[C@H]2OC(c3ccc(OCCCO)cc3)=N[C@@]12CCS(=O)(=O)c1ccccc1,0.558
6,O=C1C2C=CC(C(O)c3ccc(F)cc3)N(Nc3ccccc3)C2C(=O)N1c1ccccc1 (stereo not given),-0.238
7,CCOC(=O)C1=C[C@@H](CC)N(S(=O)(=O)c2ccc(C)cc2)[C@H]1c1ccccc1,0.0917
8,COc1ccc(CCNC(=O)[C@@]2(c3ccc([N+](=O)[O-])cc3)CC(=O)N(CC34CC5CC(CC(C5)C3)C4)[C@@H]2c2ccc(CO)cc2)cc1,0.614
9,CCC[C@@H]1C=C(C(=O)O)[C@H](c2ccc(C)cc2)N1S(=O)(=O)c1ccc(C)cc1,-0.442
10,[N-]=[N+]=NCc1ccccc1[C@H]1OC(c2ccc(OCCCO)cc2)=N[C@@]1(CCS(=O)(=O)c1ccccc1)C(=O)N1CCOCC1,0.402
11,O=C/C=C/c1ccc2c(c1)OCO2,0.528
12,COc1ccc(C(O)C2C=CC3C(=O)N(C)C(=O)C3N2Nc2ccccc2)cc1OCc1ccccc1 (stereo not given),0.195
13,C=C(CCCC)/C(=C/C[C@H](OC(C)=O)c1ccc(CO)o1)c1cnc2ccccc2c1,0.487
14,COCCOC(=O)N1C(=O)[C@@]2(c3cc(C#CCCO)ccc31)[C@H](c1ccccc1OCCO)N1[C@H](c3ccccc3)[C@H](c3ccccc3)OC(=O)[C@H]1[C@@H]2C(=O)N1CCN(c2ncccn2)CC1,1.15
15,CCCCC(O)C1C=CC2C(=O)N(C3CCCCC3)C(=O)C2N1Nc1ccc(OC)cc1 (stereo not given),0.0786
16,COCCOC(=O)N1C(=O)[C@@]2(c3cc(C#CCNC(N)=O)ccc31)[C@H](c1ccc(OCCO)cc1)N1[C@H](c3ccccc3)[C@H](c3ccccc3)OC(=O)[C@H]1[C@@H]2C(=O)N1CCc2cc(OC)c(OC)cc2C1,0.603
17,COc1ccc([Si](C)(C)[C@H]2[C@H](CC(=O)N(CCO)Cc3ccccc3)O[C@@]3(C(=O)N(Cc4cccc(N5CCC5=O)c4)c4ccccc43)[C@@H]2C)cc1,0.829
